From article PMC4336329 (PLoS ONE, 2015)
Among all 310,000 compounds or so, about 2,200 (0.71%) showed an effect of 50% or more. The effect is printed as a negative number. Many of the other results were omitted from the sample, so strong results are more common in it than they were.

These molecules were tested against human ether-à-go-go-related gene (hERG) potassium channel (human, UniProt Q12809) (assay: primary screen, population patch clamp on CHO cells stably expressing hERG; higher = less effect of the substance).
Chain of human ether-à-go-go-related gene (hERG) potassium channel (Q12809 whole entry, looked up): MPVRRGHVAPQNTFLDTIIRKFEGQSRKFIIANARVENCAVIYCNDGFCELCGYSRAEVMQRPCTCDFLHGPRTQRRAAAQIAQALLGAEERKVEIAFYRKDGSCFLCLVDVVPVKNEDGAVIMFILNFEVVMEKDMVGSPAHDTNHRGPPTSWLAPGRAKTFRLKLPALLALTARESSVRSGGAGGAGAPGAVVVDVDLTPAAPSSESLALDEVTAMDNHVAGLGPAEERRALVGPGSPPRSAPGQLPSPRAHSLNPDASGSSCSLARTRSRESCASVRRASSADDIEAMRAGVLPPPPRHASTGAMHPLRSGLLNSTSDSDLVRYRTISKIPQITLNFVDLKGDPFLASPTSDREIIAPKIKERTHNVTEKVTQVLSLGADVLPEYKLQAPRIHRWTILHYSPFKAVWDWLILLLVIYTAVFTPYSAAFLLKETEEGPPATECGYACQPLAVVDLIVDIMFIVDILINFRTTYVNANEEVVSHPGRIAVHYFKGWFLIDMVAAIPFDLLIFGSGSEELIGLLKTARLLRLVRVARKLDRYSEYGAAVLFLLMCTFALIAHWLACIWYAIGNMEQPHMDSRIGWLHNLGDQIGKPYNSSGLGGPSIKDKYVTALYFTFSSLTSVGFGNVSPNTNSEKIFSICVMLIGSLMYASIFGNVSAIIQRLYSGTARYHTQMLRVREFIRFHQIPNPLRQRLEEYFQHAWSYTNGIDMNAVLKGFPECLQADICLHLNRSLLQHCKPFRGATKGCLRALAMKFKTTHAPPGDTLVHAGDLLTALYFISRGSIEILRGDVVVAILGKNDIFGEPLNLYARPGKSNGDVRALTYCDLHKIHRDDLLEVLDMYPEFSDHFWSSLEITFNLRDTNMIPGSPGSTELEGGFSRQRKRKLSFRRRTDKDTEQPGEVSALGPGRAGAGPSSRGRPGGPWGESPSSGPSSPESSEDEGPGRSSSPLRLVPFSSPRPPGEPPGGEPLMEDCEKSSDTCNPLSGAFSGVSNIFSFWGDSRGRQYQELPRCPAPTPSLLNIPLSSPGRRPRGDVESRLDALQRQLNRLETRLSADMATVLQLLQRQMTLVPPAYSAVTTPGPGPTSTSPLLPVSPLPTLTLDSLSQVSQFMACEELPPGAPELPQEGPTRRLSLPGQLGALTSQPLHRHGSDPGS

First: CCCCNC(=O)/C(=C/c1ccccc1)NC(C)=O
Second: CCCc1cc(C(=O)NCCc2ccccc2)no1
The “hERG current change (%, negative = inhibition) at 1uM” value of the first is higher: 1.06% for the first, -4.85% for the second.

First: Cc1ccc(CNC(=O)CSc2nc3c(sc4ccccc43)c(=O)n2CCCN2CCCC2)cc1
Second: O=C(CSc1nc2c(sc3ccccc32)c(=O)n1CCCN1CCCC1)NCc1ccccc1
The “hERG current change (%, negative = inhibition) at 1uM” value of the first is higher: -57.9% for the first, -67.9% for the second.

Going from `O=C(CSc1nc2c(sc3ccccc32)c(=O)n1CCCN1CCOCC1)NCC1CCCO1` (stereo not shown) to `O=C(CSc1nc2c(sc3ccccc32)c(=O)n1CCCN1CCCC1)NCC1CCCO1` (stereo not shown), the “hERG current change (%, negative = inhibition) at 1uM” value falls from 2.38% to -19.8%.

Compared with `CCN(CC)CCn1c(SCC(=O)NCc2ccco2)nc2c(sc3ccccc32)c1=O`, `CCCCn1c(SCC(=O)NCc2ccco2)nc2c(sc3ccccc32)c1=O` is higher in “hERG current change (%, negative = inhibition) at 1uM” value: -50.4% for the first, -4.7% for the second.

Going from `O=C(CCCCCn1c(SCc2ccncc2)nc2ccccc2c1=O)NCc1ccco1` to `Cc1ccc(CSc2nc3ccccc3c(=O)n2CCCC(=O)NCc2ccco2)cc1`, the “hERG current change (%, negative = inhibition) at 1uM” value rises from -88.4% to 1.62%.

Compared with `Cc1ccc(CNC(=O)CSc2nc3ccccc3c(=O)n2CCCO)cc1`, `O=C(CSc1nc2ccccc2c(=O)n1CCCO)NCc1ccccc1` is higher in “hERG current change (%, negative = inhibition) at 1uM” value: -51.3% for the first, -4.26% for the second.

Going from `COCCCn1c(SCC(=O)NCc2ccccc2)nc2ccccc2c1=O` to `O=C(CCCCCn1c(SCC(=O)c2ccccc2)nc2ccccc2c1=O)NCc1ccco1`, the “hERG current change (%, negative = inhibition) at 1uM” value rises from -8.03% to 14.7%.

Going from `O=C(CSc1nc2c(sc3ccccc32)c(=O)n1CCO)NCc1ccco1` to `CCOCCCn1c(SCC(=O)NCc2ccco2)nc2c(sc3ccccc32)c1=O`, the “hERG current change (%, negative = inhibition) at 1uM” value rises from -1% to 3.64%.

First: COc1cccc(NC(=O)CSc2nc3c(sc4ccccc43)c(=O)n2CCCN2CCCC2)c1
Second: COc1ccc(NC(=O)CSc2nc3c(sc4ccccc43)c(=O)n2CCCN2CCCC2)cc1
The “hERG current change (%, negative = inhibition) at 1uM” value of the first is lower: -3.14% for the first, -1.35% for the second.

Compared with `O=C(CN1C(=O)/C(=C/c2ccccc2F)Sc2ccccc21)N1CCN(c2ccccn2)CC1`, `Cc1[nH]n(-c2ccc([N+](=O)[O-])cc2)c(=O)c1C=NCCN1CCN(C(=O)c2ccccc2F)CC1` is lower in “hERG current change (%, negative = inhibition) at 1uM” value: 12.8% for the first, -34.2% for the second.

Going from `CC(=O)Nc1cccc(C(=O)OCC(=O)NC(C)c2ccc(F)cc2)c1` (stereo not shown) to `COc1ccc(N2CCC(CNC(=S)Nc3cccc(OC)c3)C2)cc1` (stereo not shown), the “hERG current change (%, negative = inhibition) at 1uM” value falls from 16.1% to 8.46%.

Going from `Cc1cc(Oc2ccc(-c3ccccc3)cc2)nc(N2CCOCC2)n1` to `CCOc1ccc(Nc2ncnc3c2cnn3Cc2ccccc2)cc1`, the “hERG current change (%, negative = inhibition) at 1uM” value rises from 2.61% to 8.72%.

Going from `Cc1ccc(-n2c(SCC(=O)NC3CCCCC3)nc3c(c2=O)SCC3)cc1` to `Cc1ccc2nc(SCC(=O)N3CCCCC3)nc(=O)n2c1`, the “hERG current change (%, negative = inhibition) at 1uM” value rises from 9.81% to 12.4%.

Compared with `COc1ccc(C(=O)N=C2SC3CS(=O)(=O)CC3N2Cc2ccc(OC)c(OC)c2)cc1` (stereo not shown), `COc1ccc(CCN=Cc2c(C)[nH]n(-c3ccc([N+](=O)[O-])cc3)c2=O)cc1OC` is lower in “hERG current change (%, negative = inhibition) at 1uM” value: 10.7% for the first, 7% for the second.

Going from `C=CCOc1cccc(C2/C(=C(/O)c3ccc(F)cc3)C(=O)C(=O)N2CCN2CCOCC2)c1` (stereo not shown) to `Cc1[nH]n(-c2ccc([N+](=O)[O-])cc2)c(=O)c1C=NCCN1CCN(C(=O)c2ccc(F)cc2)CC1`, the “hERG current change (%, negative = inhibition) at 1uM” value falls from 12.9% to -81.7%.

Compared with `O=[N+]([O-])c1cc(C(F)(F)F)cc([N+](=O)[O-])c1NN=C1CCCCC1`, `Cc1[nH]n(-c2ccc([N+](=O)[O-])cc2)c(=O)c1C=NCC1CCCO1` (stereo not shown) is lower in “hERG current change (%, negative = inhibition) at 1uM” value: 9.66% for the first, 7.67% for the second.

First: CC(=O)N1CCN(Cc2nc3cc(NC(=O)Nc4ccccc4)ccc3n2C)CC1
Second: Cc1[nH]n(-c2ccc([N+](=O)[O-])cc2)c(=O)c1C=NCCN1CCN(C(=O)c2ccccc2)CC1
The “hERG current change (%, negative = inhibition) at 1uM” value of the first is higher: 15.5% for the first, -77% for the second.

Going from `CC(C)CN(C(=O)COC(=O)C12CC3CC(CC(O)(C3)C1)C2)C1CCS(=O)(=O)C1` (stereo not shown) to `C[C@H](CCC(=O)O)[C@H]1CC[C@H]2[C@@H]3CC[C@@H]4C[C@H](O)CC[C@]4(C)[C@H]3CC[C@]12C`, the “hERG current change (%, negative = inhibition) at 1uM” value falls from 18.7% to 15.8%.

Compared with `CSCCC(/C(O)=C(\C#N)c1nc2ccccc2[nH]1)N1C(=O)c2ccccc2C1=O` (stereo not shown), `O=C(CSc1nc2c(sc3ccccc32)c(=O)n1CCc1ccccc1)NCc1ccco1` is lower in “hERG current change (%, negative = inhibition) at 1uM” value: 5.68% for the first, 2.54% for the second.

First: CC(C)C(=O)Nc1ccc(C(=O)NNC(=O)NC2CCCCC2)cc1
Second: CC1(C(=O)NCCc2c[nH]c3ccccc23)C=CC2(CCCCC2)N1C(=O)c1ccccc1 (stereo not shown)
The “hERG current change (%, negative = inhibition) at 1uM” value of the first is higher: 21.9% for the first, 2.59% for the second.

Compared with `O=C(CSc1nc2c(sc3ccccc32)c(=O)n1CCCN1CCCC1)NCc1ccco1`, `O=c1c(C=NCCN2CCNCC2)c(-c2ccccc2)[nH]n1-c1ccc([N+](=O)[O-])cc1` is higher in “hERG current change (%, negative = inhibition) at 1uM” value: -70.1% for the first, -31% for the second.

Compared with `O=C(/C=C/c1ccc(Cl)cc1)NCc1ccncc1`, `Cc1[nH]n(-c2ccc([N+](=O)[O-])cc2)c(=O)c1C=NCCc1ccc(S(N)(=O)=O)cc1` is higher in “hERG current change (%, negative = inhibition) at 1uM” value: 9.09% for the first, 13.6% for the second.

Compared with `COc1ccccc1-n1c([S-])c(C(=O)Nc2ccccc2C(F)(F)F)[n+]2ccc(C(=O)NCCO)cc12`, `Cc1[nH]n(-c2ccc([N+](=O)[O-])cc2)c(=O)c1C=NCCN1CCN(C(=O)c2cccc(F)c2)CC1` is lower in “hERG current change (%, negative = inhibition) at 1uM” value: 12.9% for the first, -78% for the second.

Compared with `Nc1ncnc(Nc2c(F)cccc2F)n1`, `CCOCCCNc1nc2c(C)cccn2c(=O)c1/C=C1\SC(=S)N(C(C)CC)C1=O` (stereo not shown) is higher in “hERG current change (%, negative = inhibition) at 1uM” value: 7.67% for the first, 10.1% for the second.

Going from `C=CCNC(=S)N1CCN(CCN=Cc2c(C)[nH]n(-c3ccc([N+](=O)[O-])cc3)c2=O)CC1` to `Cc1[nH]n(-c2ccc([N+](=O)[O-])cc2)c(=O)c1C=NCCN1CCN(C(=O)C(C)C)CC1`, the “hERG current change (%, negative = inhibition) at 1uM” value rises from -27.3% to -19.5%.

Going from `COc1ccc(-c2[nH]n(-c3ccc([N+](=O)[O-])cc3)c(=O)c2C=NCCN2CCNCC2)cc1` to `Cc1[nH]n(-c2ccc([N+](=O)[O-])cc2)c(=O)c1C=NCCN1CCN(C(=O)c2ccc(Br)cc2)CC1`, the “hERG current change (%, negative = inhibition) at 1uM” value falls from 2.86% to -77.4%.
